From PubChem BioAssay
VLA-4 inh: inhibition in a human VLA-4 binding assay; P13612; VLA-4 expressing cells, ligand binding flow cytometry; inhibition, % (about 7 µM as worked out from the volumes in the protocol); actives 0.2% (n = 330,000); in the data active = inhibition above about 50%
Target sequence (P13612 whole entry, looked up): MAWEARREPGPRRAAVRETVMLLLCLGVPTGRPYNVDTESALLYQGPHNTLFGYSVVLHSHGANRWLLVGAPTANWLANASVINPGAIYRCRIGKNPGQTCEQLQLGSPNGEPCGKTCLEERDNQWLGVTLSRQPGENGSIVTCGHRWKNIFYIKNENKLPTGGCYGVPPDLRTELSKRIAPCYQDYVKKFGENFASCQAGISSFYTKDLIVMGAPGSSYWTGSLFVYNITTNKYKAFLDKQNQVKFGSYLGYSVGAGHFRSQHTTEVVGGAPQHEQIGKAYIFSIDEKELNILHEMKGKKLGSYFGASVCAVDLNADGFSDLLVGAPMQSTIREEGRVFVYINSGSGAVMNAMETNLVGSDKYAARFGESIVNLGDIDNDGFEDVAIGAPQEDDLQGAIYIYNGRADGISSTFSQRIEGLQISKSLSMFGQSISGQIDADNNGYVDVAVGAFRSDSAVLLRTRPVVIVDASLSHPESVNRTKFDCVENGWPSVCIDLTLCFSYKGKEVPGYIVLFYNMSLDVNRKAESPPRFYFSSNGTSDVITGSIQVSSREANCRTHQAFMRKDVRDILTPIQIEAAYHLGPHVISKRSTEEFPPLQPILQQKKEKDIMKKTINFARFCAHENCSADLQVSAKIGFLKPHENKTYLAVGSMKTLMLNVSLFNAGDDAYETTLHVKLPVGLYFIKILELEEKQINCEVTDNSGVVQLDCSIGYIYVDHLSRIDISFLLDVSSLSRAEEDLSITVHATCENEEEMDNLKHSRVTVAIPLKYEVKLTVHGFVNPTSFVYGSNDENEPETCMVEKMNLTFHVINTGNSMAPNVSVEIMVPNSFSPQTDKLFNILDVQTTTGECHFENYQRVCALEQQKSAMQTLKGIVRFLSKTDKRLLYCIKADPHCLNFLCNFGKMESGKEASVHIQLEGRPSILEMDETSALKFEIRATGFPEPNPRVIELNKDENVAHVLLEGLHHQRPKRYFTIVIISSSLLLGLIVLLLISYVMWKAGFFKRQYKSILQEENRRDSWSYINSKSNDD
PG9 binder: binds the HIV-1 gp120 antibody PG9; TR-FRET gp120-PG9 antibody binding; inhibition, % at 6.7 µM; actives 0.43% (n = 360,000); in the data active = inhibition above about 8.5%
ABCB6 inh MLPCN: human ABCB6 transporter inhibition; fluorescence ratio to DMSO, % at 10 µM; K562-ABCB6 porphyrin accumulation, flow cytometry, 1 h; stronger effect = lower value; Q9NP58; actives 0.19% (n = 360,000);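 active = fluorescence ratio to DMSO below 75%, the collection mean minus 3 SD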;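 note: signal is porphyrin accumulated inside mitochondria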
Exocytosis inh: lytic granule exocytosis inhibition. TALL-104 LAMP-1 surface exposure, flow cytometry; cells stimulated with thapsigargin and PMA. inhibition, % at 10 µM. actives 0.66% (n = 360,000). AID 651702;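 active = inhibition above about 55%, limit read from the data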
NR1D1 modulator: modulates human Rev-erb alpha binding to DNA. P20393. Rev-erbα–FITC-DNA binding, fluorescence polarization, 90 min. activity, % at 10 µM. actives 0.79% (n = 370,000). AID 1259318;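 active = activity above about 14%, limit read from the data; passing the limit was not always enough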
PG9 binder conf: confirmation of small molecules binding HIV-1 gp120 antibody PG9; shares compounds with PG9 binder; TR-FRET PG9 antibody binding, biochemical; inhibition, % at 6.7 µM; AID 651571; actives 90% (n = 1,500); in the data active = inhibition above about 9%
PGV04 Ab binding: binds control antibody PGV04 in PG9 binder counter-screen; TR-FRET PGV04 antibody-gp120 binding, biochemical; actives 95% (n = 1,500); AID 651604; shares compounds with PG9 binder; inhibition, % at 6.7 µM; in the data active = inhibition above about 9.5%
Rev-erbA confirm: confirmation of modulators of human Rev-erb alpha DNA binding | shares compounds with NR1D1 modulator | Rev-erb alpha FITC-DNA binding, fluorescence polarization, 90 min | activation, % at 25 µM | actives 61% (n = 3,000);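 active = activation at or above a set limit, or at least 3 SD above the negative control mean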
RORg DNA counter: affects RORgamma DNA binding in a Rev-erb alpha counter-screen; purified RORgamma protein-FITC-DNA binding, fluorescence polarization; shares compounds with NR1D1 modulator; actives 8% (n = 910); IC50, µM;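 active = Compounds whose fitted half-maximal concentration for disrupting protein-DNA binding is below 10 micromolar; the record names Rev-erb in its text, so the target is in doubt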
Numbers stand for hits; - = inactive; . = no result given. Hits are enriched below; roughly 2% of the tested compounds scored in any of these assays.

SMILES | VLA-4 inh | PG9 binder | ABCB6 inh MLPCN | Exocytosis inh | NR1D1 modulator | PG9 binder conf | PGV04 Ab binding | Rev-erbA confirm | others
Cc1sc2nc(SCC(=O)NCc3ccco3)n(-c3ccccc3)c(=O)c2c1C | - | 51 | - | - | 102 | 58 | 75 | 85
CC(=O)NS(=O)(=O)c1ccc(N=c2ssc3c2-c2cc(C)c(C)cc2NC3(C)C)cc1 | - | - | - | - | - | . | . | .
O=C(CSc1nc2[nH]ncc2c(=O)[nH]1)Nc1cccc(Cl)c1 | - | - | - | - | - | . | . | .
N#Cc1ccc(-c2ccc3c(c2)OCO3)nc1SCC(=O)OCc1ccccc1 | - | 12.7 | - | - | 24.1 | 14.5 | 29.2 | 19.1
COC(=O)C1=CC[C@@H](NC(=O)OC(C)(C)C)[C@H](O)[C@H]1O[Si](C)(C)C(C)(C)C | . | . | . | . | - | . | . | .
CCCCSc1nc(SCC(=O)NCc2ccco2)c2c3c(sc2n1)COC(C)(CC)C3 (configuration not stated) | - | 12 | - | - | 40 | 10 | 17 | 28
COC(=O)c1cc(C)oc1C | . | . | . | . | - | . | . | .
O=C(CSc1ncnc2c1oc1ccccc12)Nc1ccccc1C(F)(F)F | - | 65.7 | - | - | 348.0 | 27.3 | 74.8 | 341.2
CCOC(=O)c1nn(-c2ccc(C)cc2)c(=O)cc1OCC(=O)Nc1ccc(OC)cc1 | - | - | - | - | - | . | . | .
C=CC[C@@H]1/C=C(\C)C[C@H](C)C[C@H](OC)[C@H]2O[C@@](O)(C(=O)C(=O)N3CCCC[C@H]3C(=O)O[C@H](/C(C)=C/[C@@H]3CC[C@@H](O)[C@H](OC)C3)[C@H](C)[C@@H](O)CC1=O)[C@H](C)C[C@@H]2OC | . | . | . | . | - | . | . | .
O=C(N[C@H](C(=O)N1CCC[C@H]1C(=O)NC1CCCC1)c1ccccc1)C1CCCC1 | . | - | . | . | - | . | . | .
CC(=O)c1cccc(NC(=O)CCc2nc3sc4c(c3c(=O)[nH]2)CCCC4)c1 | - | 13.5 | - | - | 23.3 | 10.9 | 23.8 | 17.8
Cc1ccc(C(=O)Nc2ccc3c(c2)OCO3)cc1Cl | - | 21 | - | - | 24 | 18 | 22 | -
CCc1cccc(NC(=O)c2ccc(Cn3c(=O)[nH]c4ccsc4c3=O)cc2)c1 | - | 24.7 | - | - | 54.6 | 29.1 | 40.2 | 60.3 | RORg DNA counter=-
O=C(Nc1ccc2oc(-c3cccc(F)c3)nc2c1)c1ccccc1F | - | 16 | - | - | 82 | 40 | 59 | 42 | RORg DNA counter=-
COc1cccc(NC(=O)CSc2ncnc3c2oc2ccccc23)c1 | - | 68.7 | - | - | 684.7 | 75.5 | 92.8 | 749.3 | RORg DNA counter=-
CCn1c2ccccc2c2cc(NC(=O)CSc3nnnn3-c3ccccc3)ccc21 | - | 10.5 | - | - | 38.7 | 9.2 | 17.6 | 24.2
COc1ccc(CNS(=O)(=O)c2ccccc2Br)c(OC)c1 | . | - | . | . | - | . | . | .
Cc1ccccc1Nc1nn2c(=O)c3ccccc3nc2s1 | - | 35.9 | - | - | 37.2 | 31.1 | 47.1 | 18.6
C/C(=N\Nc1nc2ccccc2s1)c1cccs1 | - | - | - | - | - | . | . | .
COc1cc2cc(Br)cc(Br)c2nc1C | - | 47.5 | - | - | 36.6 | 39.7 | 53.7 | 22.2
CCN(CC)S(=O)(=O)c1ccc2oc(C(=O)Nc3ccc(OC)cc3OC)c(C)c2c1 | - | - | - | - | - | . | . | .
Oc1c(C=C2N=c3ccccc3=N2)sc(=S)n1-c1ccc(F)cc1 | - | - | - | - | - | . | . | .
CC1CCN(c2ccc(C(=O)O)cc2NS(=O)(=O)c2ccc(Cl)s2)CC1 | . | . | . | . | - | . | . | .
COc1ccc(CN(C)CC#Cc2ccccc2)c(OC)c1 | . | . | . | . | - | . | . | .
Cc1sc2nc(SCC(=O)NCc3ccco3)n(Cc3ccccc3)c(=O)c2c1C | - | 20 | - | - | 37 | 14 | 20 | 31
Cc1ccc(-c2nc(NC(=O)CSc3nnnn3-c3ccccc3)ns2)cc1 | - | 13.0 | - | - | 17.7 | - | - | -
C[C@H](NC(=O)c1ncn2c1c(=O)[nH]c1ccc(Br)cc12)c1ccccc1 | . | 20 | - | - | 133 | 43 | 52 | 24
